# Hits are enriched below; roughly 22% of the tested compounds scored in any of these assays.
# Pf growth 48h – Primary qHTS for delayed death inhibitors of the malarial parasite plastid, 48 hour incubation; Potency, µM (highest dose often 28.7 µM), without a hit: at the top dose activity change, negative = inhibition, hits mostly inhibitors; 310,000 compounds, 5.9% hits; P. falciparum luciferase growth in erythrocytes, 48 h; also: potency is read from the fitted curve at half-maximal effect; % is scaled to controls: 0 for no effect and ±100 for the full control effect
#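 Luciferase-expressing P. falciparum in infected erythrocytes (2% hematocrit, 0.1% parasitemia final) in RPMI 1640/0.5% Albumax were exposed to compound for 48 hours at 37 C, 5% CO2; growth read as luminescence.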
# Cycloheximide cs – Cycloheximide Counterscreen for Small Molecule Inhibitors of Shiga Toxin; cell reporter, cycloheximide protein synthesis inhibition counterscreen; max response, %; 300,000 compounds, 12% hits; AID 2314, 2010; in the data active = max response mostly above about 13%, no sharp cut-off; inactive = mostly below about 14%; also: read at 38.3 µM for the half of the compounds with a filed dose; 0% is about no effect
# Pf growth 96h – Primary qHTS for delayed death inhibitors of the malarial parasite plastid, 96 hour incubation; 320,000 compounds, 6.9% hits; Potency, µM (doses to about 28.7 µM), for the others: top-dose activity change, negative = inhibition, actives largely listed as inhibitors; P. falciparum luciferase reporter growth, 96 h; also: potency is read from the fitted curve at half-maximal effect; % is scaled to controls: 0 for no effect and ±100 for the full control effect
#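 Plates of compound plus infected erythrocytes (2% hematocrit, 0.05% parasitemia final) incubate 96 hours, 37 C, 5% CO2. Detection reagent added; reduced luminescence from the parasites' luciferase reporter flags inhibition.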
# Shiga inhibitor – A qHTS for Small Molecule Inhibitors of Shiga Toxin. inhibition, % at 38.7 µM. Vero cells, Shiga toxin protein synthesis inhibition reporter. 290,000 compounds, 9.2% hits; in the data active = inhibition mostly above about 28%, no sharp cut-off; inactive = mostly below about 43%; also: 0% is about no effect
# LmPK inhibitor – qHTS Assay for Inhibitors of Leishmania Mexicana Pyruvate Kinase (LmPK); Q27686; purified LmPK, Kinase-Glo ATP luminescence, 1 h; 290,000 compounds, 0.37% hits; AID 1721, 2009; Potency, µM (doses to about 57.5 µM), inactives show at the top dose activity change, negative = inhibition, hits mostly inhibitors; also: potency is read from the fitted curve at half-maximal effect; % is scaled to controls: 0 for no effect and ±100 for the full control effect
# Target sequence (Q27686 whole entry, looked up): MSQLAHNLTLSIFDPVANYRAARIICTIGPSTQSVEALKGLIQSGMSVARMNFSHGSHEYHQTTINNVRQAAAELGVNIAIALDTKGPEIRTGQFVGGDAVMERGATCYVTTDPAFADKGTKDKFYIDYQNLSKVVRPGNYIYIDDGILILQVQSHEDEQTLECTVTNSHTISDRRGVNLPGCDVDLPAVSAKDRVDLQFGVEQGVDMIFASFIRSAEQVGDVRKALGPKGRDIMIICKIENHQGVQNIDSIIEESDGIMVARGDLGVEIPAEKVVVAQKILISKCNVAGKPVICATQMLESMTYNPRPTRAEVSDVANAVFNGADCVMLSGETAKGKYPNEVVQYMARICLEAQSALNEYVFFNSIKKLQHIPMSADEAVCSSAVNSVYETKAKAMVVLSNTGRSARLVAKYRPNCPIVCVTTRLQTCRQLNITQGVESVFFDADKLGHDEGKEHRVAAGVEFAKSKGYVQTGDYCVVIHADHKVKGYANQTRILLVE
#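 Pyruvate kinase activity monitored as ATP production (luciferase luminescence). Conditions: 0.1 nM enzyme, 0.5 mM PEP, 0.1 mM ADP, 1 h, RT; normalized against uninhibited and no-enzyme wells.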
# The depositor's hits bear a star; i = inactive; u = inconclusive; x = not tested or not shown; + = active, no number; [ ] = remark or other dose. Unless noted, calls follow the shape of the dose curve; as a rule, active = well fitted inhibition curve with a large enough effect; inconclusive = small, poorly fitted or top-dose-only effect, or another doubt; inactive = no such curve, though single readings can be large or run the other way.
SMILES,Pf growth 48h,Cycloheximide cs,Pf growth 96h,Shiga inhibitor,LmPK inhibitor
COC(=O)Cc1csc(Nc2ccccc2Cl)n1,40%,36*,u,52*,-5%
COCc1cc(=O)[nH]c(/N=C(\N)Nc2cccc(Cl)c2)n1,11%,10,7%,12,-1%
Cc1ccc(S(=O)(=O)N2CCOCC2)cc1C(=O)OCCOc1cccc(Cl)c1,u,x,10µM*,x,x
CNc1oc(-c2ccco2)nc1C#N,12%,0,x,21,3%
Oc1oc(-c2ccccc2)nc1C=NCc1ccccc1,x,61*,73%,119*,0%
O=C(N/N=C/c1cccc(Br)c1)C1CC(=O)N(c2ccccc2)C1 (stereo not drawn),9%,-1,-9%,3,1%
CCCn1c(NC(=O)CN2C(=O)NC3(CCCCC3)C2=O)nc2ccccc21,u,x,4%,x,x
O=C(NCc1ccncc1)c1cn(-c2ccccc2)nc1-c1cccnc1,15µM*,-5,u,-9,6%
Cc1cccc(N(C)S(=O)(=O)c2ccc3c(c2)C(C)(C)C(=O)N3C)c1,u,-3,8%,-1,-1%
CN(Cc1ccccc1)S(=O)(=O)c1ccc(Cl)c(C(=O)O)c1,-10%,-6,38%,-10,0%
COc1ccc(C)cc1NC(=O)NCCC1=CCCCC1,15µM*,-1,55%,10,6%
CC(C(=O)N1CCN(c2ccccc2)CC1)c1ccc([N+](=O)[O-])cc1 (stereo not drawn),-6%,-2,13µM*,-3,-6%
O=C(Nc1sc2c(c1C(=O)NCc1ccco1)CCCC2)c1ccc2c(c1)OCO2,u,44*,43%,89*,-1%
CCOC(=O)c1c(-c2ccc(-c3ccccc3)cc2)csc1NC(=O)CCN1CCOCC1,u,-4,4.7µM*,-10,-1%
C=CCn1c(SCC(=O)Nc2cccnc2Cl)nnc1-c1ccc(C(C)(C)C)cc1,-14%,13*,u,31,4%
Cc1nn(-c2ccccc2)c(N)c1C(O)(CSc1nccn1C)C(F)(F)F (stereo not drawn),x,-2,u,-8,4%
O=C(OCC(=O)N1CCCC1)c1ccc(S(=O)(=O)Nc2ccccc2)cc1,-6%,-2,7%,-10,9%
Cc1ccc(S(=O)(=O)N2CCC(=O)N(CCOC(=O)Nc3ccc(F)cc3)CC2)cc1,11%,1,u,-4,-1%
c1ccc(-c2csc(-n3cccn3)n2)cc1,i,51*,72%,46,-1%
CCCCn1c(=O)[nH]c(=O)c2c1nc(-c1ccc(OC)c(Br)c1)n2CC(C)C,u,1,2.1µM*,2,0%
CN(C)c1ccc(/C=C(\C#N)C(=O)Nc2nc3c(s2)CCN(Cc2ccccc2)C3)cc1,x,-3,-14%,-24,4%
Cc1cc(S(=O)(=O)Nc2ccc(C(=O)NCC(c3ccco3)N(C)C)cc2)ccc1F (stereo not drawn),u,x,-7%,x,x
CCCCCCC(=O)N(O)C1CC(=O)N(c2ccc(Cl)cc2)C1=O (stereo not drawn),4.1µM*,-2,10µM*,1,-25%
O=C(N/N=C/c1cc([N+](=O)[O-])ccc1N1CCNCC1)c1ccc([N+](=O)[O-])cc1,u,0,4.1µM*,-9,-6%
COc1ccc(-c2cn3cc(Br)cnc3n2)cc1,53%,25*,56%,23,-11%
SMILES,Pf growth 48h,Cycloheximide cs,Pf growth 96h,Shiga inhibitor,LmPK inhibitor
COC(=O)c1ccc(Sc2ccc(C)cc2)c(N)c1,53%,57*,30%,57*,2%
O=[N+]([O-])c1cccc(-c2ccc(C(=S)N3CCOCC3)o2)c1,186%,39*,u,72*,0%
O=C(Nc1ccc(F)cc1)c1cccnn1,x,8,0%,24,-4%
CCOC(=O)C1=C(C)NC(C)=C(C(=O)OCC)C1c1ccc(OC)cc1,u,-4,-13%,-17,5%
CN(C)CCCn1c(SCC(=O)Nc2nccs2)nnc1-c1ccncc1,39%,-2,u,-4,4%
CN(C1CCCCC1)S(=O)(=O)c1cn(C)c(=O)n(C)c1=O,-18%,x,-14%,x,x
Cc1cc(C)c2c(CN3CCC(C)CC3)cc(=O)oc2c1,0%,38*,23%,61*,4%
COc1ccc(C=O)cc1CN1C(=O)c2ccccc2C1=O,u,-4,0.15µM*,x,-2%
COc1ccc(/C=C(/NC(=O)c2ccccc2OC)C(=O)Nc2ccc(C(=O)O)cc2)cc1,-9%,1,9.3µM*,-14,-12%
CSCC[C@H](NS(=O)(=O)c1ccc(C(C)=O)cc1)c1nnc2ccccn12,22%,8,16%,-17,2%
COC(OC)c1ccnc(-c2ccc(OC(C)=O)cc2)n1,28%,22*,125%,50,0%
O=C1N/C(=C/c2cccs2)C(=O)N1Cc1ccccc1F,1%,-1,u,-37,-4%
CCSc1ccc(/C(N)=N/OC(=O)c2cccs2)cn1,91%,46*,99%,88*,-2%
c1nc[n]([Sn]([CH]2CCCCC2)([CH]2CCCCC2)[CH]2CCCCC2)n1,x,4,x,2,x
Cc1cc(NC(=O)Nc2ccccc2)n(C(C)(C)C)n1,x,0,-5%,-4,0%
CN(C)c1nnnn1-c1cccc(Oc2ncc(C(F)(F)F)cc2Cl)c1,-10%,-3,-8%,-4,1%
Cc1c(C(=O)OC2CCCC2)[nH]c2c1C(=O)CC(c1ccco1)C2 (stereo not drawn),7.4µM*,1,u,-1,2%
CCOc1ccccc1C(=O)NC(C)c1ccc(-n2ccnc2)cc1 (stereo not drawn),u,1,8.3µM*,-21,-3%
CCc1ccc(/C=N/n2c(C)cc(C)c(C#N)c2=O)cc1,9.3µM*,10,1.7µM*,13,6%
Cc1cccc(C(=O)N/N=C/c2cc(Br)c(Br)o2)c1,u,19,u,33*,1%
O=C(O)c1cc(NS(=O)(=O)c2ccc(N3CCCCC3)c([N+](=O)[O-])c2)cc(C(=O)O)c1,24%,-2,-25%,2,3%
CCCOc1ccc(-c2nc(-c3ccc(N)cc3)cs2)cc1,49%,68*,93%,62*,1%
O=C(COC(=O)c1n[nH]c(=O)c2ccccc12)NC1CCCCC1,1%,x,-19%,x,x
C[C@H](NC(=O)N1CCn2c1nc1ccccc12)C(=O)N1CCCCC1,13%,-5,23%,19,-1%
CCC(=O)c1cc(-c2nc3ccccc3n2C)n(C)c1,13%,1,x,13,5%
S=C(NCCc1ccccc1)N1CCc2ccccc2C1,80%,67*,u,116*,1%
COc1cc(NC(=O)c2ccc(COCC(F)(F)F)cc2)cc(OC)c1OC,u,-4,u,-5,5%
Cn1c(CNC(=O)c2ccc3c(c2)OCO3)nnc1SCC(=O)Nc1ccc(F)cc1F,7%,2,-10%,-2,3%
Cc1cc(C)nc(Nc2ccc(N3CCCC3)cc2)n1,u,30*,x,90*,-10%

# Assay outcomes (PubChem)
